# Records with an inconclusive call do not appear. For some assays here: Entries with a potency or affinity are not part of this list. Active and inactive are the calls of the source. Cut-off read from the data, not from the text of the source, unless noted: active = inhibition above about 80%; inactive = the rest.
# Tests used:
# [1] = polyglutamine-triggered caspase-3 activation inhibitors, cell-based (AID 1583); details: polyglutamine-induced caspase-3 activation, cell assay; stronger effect = higher value;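 tested at 10 µM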
# [2] = suppressors of polyQ aggregation in yeast, 75Q-TubU reporter (AID 1593); details: Yeast 75Q polyglutamine aggregation reporter
# [3] = protection of motor neurons from glutamate death, cell-based, TUNEL DNA degradation staining, MNGlu (AID 1594; call rule not given here); details: glutamate-induced death, at 1 µM, stronger effect = higher value
# [4] = rescue of polyQ-huntingtin neuronal dysfunction in worms, whole organism, C. elegans mechanosensory neurons, N-terminal huntingtin (AID 1599); details: touch response, stronger effect = higher value
# [5] = inhibitors of mitochondrial cytochrome c release, biochemical, purified mitochondria (AID 1603); details: stronger effect = lower value;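 note: mouse liver mitochondria challenged with calcium chloride; signal normalized to the plate average as 100%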
# [6] = inhibitors of polyQ protein aggregation (AID 1604); details: polyglutamine-induced protein aggregation inhibition assay; stronger effect = higher value; tested at 2.5 µM
# [7] = enhancers of glutamate uptake in motor neurons, MN-1 cell line (AID 1612); details: MN-1 motor neuron cells, stronger effect = higher value;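 note: tested at 1 µM final; 0% = mean of DMSO vehicle wells on each plate; positive means more glutamate uptake than control and negative means less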
# [8] = reducers of polyQ inclusions in PC12 cells, cell-based, NGF-treated PC12, GFPQ80 (AID 1614); details: PC12 NGF-treated GFP-polyQ80 inclusion reduction;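 note: lower means fewer inclusions and 0 means no inclusions at all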
# [9] = suppressors of polyglutamine aggregation in yeast, 75Q-TubH (AID 1616); details: S. cerevisiae 75Q-TubH polyglutamine aggregation suppression; stronger effect = higher value
# [10] = circadian clock period modulators, cell-based, LOPAC library, luminescence reporter (AID 2774; call rule not given here;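 note: values are relative to mean of DMSO wells on each plate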); details: circadian reporter cells, at 7 µM, actives lie on both sides
# [11] = LFS_MB_P medulloblastoma growth inhibition, cell-based, chromothripsis tumors, cisplatin or BGB combos (AID 1671449); details: LFS_MB_P medulloblastoma cells;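 note: cells exposed for 96 hours; 0% = vehicle DMSO and 100% = killing by high DMSO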
# [12] = HDN33 neuroblastoma growth inhibition, cell-based, chromothripsis tumors, cisplatin or BGB combos (AID 1671450); details: HDN33 neuroblastoma cells, stronger effect = higher value;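 note: cells exposed to compound for four days; 0% = vehicle DMSO and 100% = cell killing by high DMSO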
# [13] = ICB984 medulloblastoma cell growth inhibition, synergistic combos for chromothripsis tumors, cisplatin or BGB combos (AID 1671451; call rule not given here;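 note: cells exposed for 96 hours before readout; 0% = vehicle DMSO and 100% = killing by high DMSO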); details: ICB984 medulloblastoma cells, drug combinations, stronger effect = higher value
# [14] = LFS_MB_1R medulloblastoma cell growth inhibition, synergistic combos for chromothripsis tumors, cisplatin or BGB combos (AID 1671452); details: LFS_MB_1R medulloblastoma cells, stronger effect = higher value;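 note: cells exposed for 96 hours before readout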
# [15] = HTB85 osteosarcoma cell growth inhibition, synergistic combos for chromothripsis tumors, BGB or cisplatin IC20 combos (AID 1671453); details: HTB85 osteosarcoma cells, drug combinations, stronger effect = higher value;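 note: cells exposed for 96 hours before readout; 0% = vehicle DMSO and 100% = high DMSO killing control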
# [16] = CRL2098 osteosarcoma cell growth inhibition, synergistic combos for chromothripsis tumors, BGB or cisplatin IC20 combos (AID 1671454); details: CRL2098 osteosarcoma cells, drug combinations, stronger effect = higher value;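 note: cells exposed for 96 h before readout; 0% = vehicle DMSO and 100% = killing by high DMSO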
# [17] = HD-MB03 medulloblastoma cell growth inhibition, synergistic combos for chromothripsis tumors, BGB or cisplatin IC20 combos (AID 1671455; in the data active = inhibition above about 83%;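 note: 0% = vehicle DMSO and 100% = high DMSO as cytotoxic control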); details: HD-MB03 medulloblastoma cells, stronger effect = higher value
# [18] = UWB1.289 ovarian carcinoma cell growth inhibition, synergistic combos for chromothripsis tumors, BGB or cisplatin combos (AID 1671456); details: UWB1.289 ovarian carcinoma cells, stronger effect = higher value;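 note: cells exposed to compound for four days; 0% = vehicle DMSO and 100% = killing by high DMSO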
# [19] = LFS_MB_2R medulloblastoma cell growth inhibition, synergistic combos for chromothripsis tumors, cisplatin combos (AID 1671457); details: LFS_MB_2R medulloblastoma cells, stronger effect = higher value;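 note: cells exposed to compound for four days before readout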
# [20] = MDA-MB-436 breast carcinoma cell growth inhibition, synergistic combos for chromothripsis tumors, BGB or cisplatin combos (AID 1671458; call rule not given here;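 note: cells exposed for 96 hours; 0% = vehicle DMSO and 100% = killing by high DMSO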); details: MDA-MB-436 breast carcinoma growth inhibition, drug combinations, stronger effect = higher value
# [21] = UWB1.289_BRCA1 ovarian cancer growth, cell-based, BGB or cisplatin combinations (AID 1671459); details: UWB1.289 BRCA1 ovarian carcinoma, drug combinations, stronger effect = higher value
# [22] = human astrocyte viability loss, single and combined drugs, cytotoxicity control for chromothriptic childhood tumor combination screen, cell-based, BGB or cisplatin IC20 combos (AID 1671460); details: Human astrocytes, drug combinations, stronger effect = higher value;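 note: cells exposed to compounds for 96 hours before viability readout; 0% = vehicle and 100% = killing control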
# [23] = growth inhibition of BT084 medulloblastoma cells, cell-based, ICGC_MB145, cisplatin and BGB IC40 combos (AID 1671461); details: drug combinations, stronger effect = higher value;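 note: cells exposed to drugs for 96 hours; 0% = vehicle DMSO and 100% = high DMSO full killing control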
# [24] = growth inhibition of RCMB18 medulloblastoma cells, cell-based, cisplatin and BGB IC40 combos (AID 1671462); details: stronger effect = higher value;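 note: cells exposed to compound for four days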
# [25] = growth inhibition of CRL1545 osteosarcoma cells, cell-based, cisplatin and BGB IC20 combos (AID 1671464); details: stronger effect = higher value;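 note: cells exposed to compound for 96 hours before readout; 0% = vehicle DMSO and 100% = high DMSO killing control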
# [26] = antimalarial activity against Dd2 strain (AID 2302;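 active = growth inhibition above 50% at the single 2 µM test dose, taken to imply half-maximal potency below 2 µM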;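 note: 0% = DMSO untreated growth and 100% = chloroquine plus artemisinin killed control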); details: P. falciparum Dd2 in RBCs, LDH growth readout, 72 h; at 2 µM; stronger effect = higher value
# [27] = HepG2 cytotoxicity, primary screen, cytotoxicity control for P. falciparum antimalarial project, cell-based, ATP luminescence (AID 2303;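 active = inhibition above 50%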;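 note: 0% = DMSO wells and 100% = digitonin-killed cells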); details: HepG2 viability, 24-48 h, at 10 µM, stronger effect = higher value
# [28] = target: L-lactate dehydrogenase (Plasmodium falciparum (isolate CDC / Honduras)) (UniProt Q27743); test: PfLDH activity inhibition – cell lysate, 3D7 strain, counter-screen for P. falciparum growth inhibition project (AID 2304; call rule not given here;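 note: 0% = vehicle and 100% = reference inhibitor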); details: P. falciparum 3D7 crude extract, LDH APAD/NBT absorbance; at 2 µM; stronger effect = higher value
# [29] = inhibition of 3D7 malaria parasite growth – strain 3D7 (AID 2306; call rule not given here;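 note: 0% = DMSO wells and 100% = chloroquine plus artemisinin control wells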); details: P. falciparum 3D7 erythrocytic growth, LDH absorbance, 72 h; at 2 µM; stronger effect = higher value
# [30] = measured here: combination with BGB IC40, at 0.05 µM
# [31] = measured here: with BGB IC20 combination, at 0.5 µM
# [32] = measured here: with cisplatin IC20 combination, at 0.5 µM
# [33] = measured here: combination with cisplatin, at 0.5 µM
# [34] = measured here: combination with cisplatin, at 5 µM
# Chain of L-lactate dehydrogenase (Plasmodium falciparum (isolate CDC / Honduras)) (Q27743 whole entry, looked up): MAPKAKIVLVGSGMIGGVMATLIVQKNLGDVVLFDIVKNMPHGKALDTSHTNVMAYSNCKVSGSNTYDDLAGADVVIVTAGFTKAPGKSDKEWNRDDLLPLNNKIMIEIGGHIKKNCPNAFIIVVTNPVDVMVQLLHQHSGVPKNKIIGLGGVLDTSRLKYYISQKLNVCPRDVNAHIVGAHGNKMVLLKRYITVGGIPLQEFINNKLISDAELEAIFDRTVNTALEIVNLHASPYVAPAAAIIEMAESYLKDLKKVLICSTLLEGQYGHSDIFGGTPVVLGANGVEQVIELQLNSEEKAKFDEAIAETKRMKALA
compound,measurement,setting,value
O=C1CN=C(c2ccccc2)c2cc(Cl)ccc2N1,inhibition,[1],6.42%
same,score,[2],1.16
same,protection,[3],38% (active)
same,rescue above control,[4],2.8
same,cytochrome c release ratio,[5],0.98
same,inhibition of aggregation,[6],2.04%
same,glutamate uptake change,[7],-20.9%
same,inclusion score,[8],2
same,aggregation suppression score,[9],1.12
COc1ccc2[nH]cc(CCN(C)C)c2c1,period change,[10],0.045 h (inactive)
CN1C[C@@H](CS(=O)(=O)N(C)C)C[C@@H]2c3cccc4c3c(cn4C)C[C@H]21,period change,[10],-0.105 h (inactive)
O=c1[nH]c(=O)n(C2OC(CO)C(O)C2O)cc1F (stereo not drawn),inhibition,"[11]; at 0.5 µM, stronger effect = higher value",-2.55% (inactive)
same,inhibition,"[11]; measured here: combination with BGB IC20, at 0.005 µM",-22.7%
same,inhibition,"[11]; measured here: combination with BGB IC40, at 0.005 µM",-24.2%
same,inhibition,[11]; [30],-0.747%
same,inhibition,"[11]; measured here: combination with cisplatin, at 0.5 µM, stronger effect = higher value",-21.6%
same,inhibition,"[11]; measured here: combination with cisplatin, at 5 µM, stronger effect = higher value",22.1%
same,inhibition,"[12]; BGB combo, at 5 µM",98.3%
same,inhibition,[12]; at 0.5 µM,71.5% (inactive)
same,inhibition,"[12]; cisplatin combo, at 5 µM",97.9%
same,inhibition,[12]; [31],69.4%
same,inhibition,[12]; [32],68.6%
same,inhibition,"[12]; single agent, at 5 µM",98.1%
same,inhibition,"[13]; BGB IC20 combo, at 0.005 µM",26.6%
same,inhibition,"[13]; BGB IC40 combo, at 0.005 µM",32%
same,inhibition,"[13]; BGB IC40 combo, at 0.05 µM",86.4%
same,inhibition,[13]; at 0.5 µM,-9.47% (inactive)
same,inhibition,"[13]; cisplatin combo, at 0.05 µM",86.4%
same,inhibition,"[13]; cisplatin combo, at 0.5 µM",-24.4%
same,inhibition,"[13]; cisplatin combo, at 5 µM",-10.9%
same,inhibition,"[13]; measured here: 5 uM single agent, at 5 µM",-6.81%
same,inhibition,[14]; at 0.5 µM,-13.3% (inactive)
same,inhibition,[14]; [30],-3.21%
same,inhibition,[14]; [33],-2.35%
same,inhibition,[14]; [34],44.8%
same,inhibition,[15]; at 0.5 µM,22% (inactive)
same,inhibition,"[15]; measured here: with BGB IC20, at 0.5 µM",-3.46%
same,inhibition,"[15]; measured here: with BGB IC20, at 5 µM",59.1%
same,inhibition,"[15]; measured here: with cisplatin IC20, at 0.5 µM",26.3%
same,inhibition,"[15]; measured here: with cisplatin IC20, at 5 µM",57.2%
same,inhibition,"[15]; single agent, at 5 µM",76.2%
same,inhibition,[16]; at 0.5 µM,-23.1% (inactive)
same,inhibition,"[16]; measured here: combination with BGB at IC20, at 0.5 µM",-14.1%
same,inhibition,"[16]; measured here: combination with cisplatin at IC20, at 0.5 µM",-20.6%
same,inhibition,[17]; at 0.5 µM,66.9% (inactive)
same,inhibition,"[17]; measured here: combo with BGB at IC20, at 0.5 µM",71.1%
same,inhibition,"[17]; measured here: combo with cisplatin at IC20, at 0.5 µM",54%
same,inhibition,[18]; at 0.5 µM,33.5% (inactive)
same,inhibition,"[18]; measured here: inhibition with BGB combination, at 0.05 µM",-10.9%
same,inhibition,"[18]; measured here: inhibition with cisplatin combination, at 0.05 µM",10.1%
same,inhibition,[19]; at 0.5 µM,-12.7% (inactive)
same,inhibition,[19]; [33],-4.31%
same,inhibition,[19]; [34],6.83%
same,inhibition,[20]; at 0.5 µM,45.1% (inactive)
same,inhibition,"[20]; measured here: BGB combination, at 0.5 µM",27.6%
same,inhibition,"[20]; measured here: BGB combination, at 5 µM",83.1%
same,inhibition,"[20]; measured here: cisplatin combination, at 0.5 µM",39.9%
same,inhibition,"[20]; measured here: cisplatin combination, at 5 µM",86.1%
same,inhibition,"[21]; BGB combination, concentration series, at 5 µM",110%
same,inhibition,[21]; at 0.5 µM,40.6% (inactive)
same,inhibition,"[21]; cisplatin combination, concentration series, at 5 µM",118%
same,inhibition,[22]; at 0.5 µM,57.3% (inactive)
same,inhibition,"[22]; measured here: combo with BGB IC20, at 0.5 µM",56.2%
same,inhibition,"[22]; measured here: combo with cisplatin IC20, at 0.5 µM",38.9%
same,inhibition,[23]; at 0.5 µM,-22.9% (inactive)
same,inhibition,"[23]; cisplatin combination, at 0.5 µM",-18.4%
same,inhibition,"[23]; cisplatin combination, at 5 µM",-1.49%
same,inhibition,"[23]; measured here: BGB IC40 combination 0.05 uM, at 0.05 µM",2.24%
same,inhibition,"[23]; single agent, at 5 µM",11.9%
same,inhibition,[24]; at 0.5 µM,33.4% (inactive)
same,inhibition,"[24]; cisplatin combo, at 5 µM",75.4%
same,inhibition,"[24]; measured here: BGB IC40 combination, at 0.05 µM",14.4%
same,inhibition,[24]; [33],45.3%
same,inhibition,"[24]; single agent, at 5 µM",63.7%
same,inhibition,[25]; at 0.5 µM,82.5% (active)
same,inhibition,[25]; [31],77.3%
same,inhibition,[25]; [32],85.1%
same,inhibition,"[25]; single agent, at 0.05 µM",57.8%
same,inhibition,"[25]; single agent, at 5 µM",99.7%
COC(=O)/C=C/c1ccc(CC(C)NCC(O)c2cccc(C(F)(F)F)c2)cc1 (stereo not drawn),growth inhibition,[26],96% (active)
same,inhibition,[27],16% (inactive)
same,inhibition,[28],0% (inactive)
same,growth inhibition,[29],97% (active)

# — PubChem BioAssay
